Counter-ions that a name gives are not always drawn. ± gives the standard deviation of the averaged measurements.
Key:
[1] = test system: Saccharomyces cerevisiae BY4741 SeMeCo community; assay: mean cell size (pixel area) (pixels); higher = larger cells; conditions: 10 µM; 24 h; SM minimal medium
Summary of the method: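 A fluorescent Saccharomyces cerevisiae BY4741 community carrying four plasmids was used, with each plasmid complementing one auxotrophy and bearing a fluorescent marker. An overnight preculture at OD600 = 1.0 was diluted to OD600 = 0.3, and 70 µl went into 384-well plates acoustically predosed with drug (final 10 µM) in SM medium for 24 h. After paraformaldehyde fixation, cells were imaged by automated confocal microscopy and analysed in Harmony, giving the mean cell pixel area per well. Each value is the average of 3 replicates. Same SeMeCo high-content imaging drug screen: Selleck FDA-approved drugs at 10 µM, 24 h in SM medium, 384-well plates, 3 replicates.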

[2] = test system: Saccharomyces cerevisiae BY4741 SeMeCo community; assay: z-score of prototroph abundance vs DMSO median; higher = larger share of this subpopulation than in DMSO controls; conditions: 10 µM; 24 h; SM minimal medium; subpopulation (auxotrophy): Prototroph
Summary of the method: (§1)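 A Saccharomyces cerevisiae BY4741 community carried four plasmids, each restoring one auxotrophy and encoding a distinct fluorescent protein. It was pre-grown overnight to OD600 1.0, diluted to 0.3, and 70 µl was added to 384-well plates acoustically predosed with library drugs (10 µM final), then grown 24 h in minimal SM medium. Cells were paraformaldehyde-fixed and imaged by automated confocal microscopy, with single-auxotroph fluorescent strains setting thresholds and autofluorescence correction. Each subpopulation's abundance was scored as a z-score against the vehicle-well median.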

[3] = test system: Saccharomyces cerevisiae BY4741 SeMeCo community; assay: z-score of subpopulation abundance vs DMSO median, subpopulation auxotrophic for M; higher = larger share of this subpopulation than in DMSO controls; conditions: 10 µM; 24 h; SM minimal medium; subpopulation (auxotrophy): M
Summary of the method: as §1

[4] = test system: Saccharomyces cerevisiae BY4741 SeMeCo community; assay: z-score of subpopulation abundance vs DMSO median, subpopulation auxotrophic for L; higher = larger share of this subpopulation than in DMSO controls; conditions: 10 µM; 24 h; SM minimal medium; subpopulation (auxotrophy): L
Summary of the method: as §1

[5] = test system: Saccharomyces cerevisiae BY4741 SeMeCo community; assay: z-score of subpopulation abundance vs DMSO median, subpopulation auxotrophic for U; higher = larger share of this subpopulation than in DMSO controls; conditions: 10 µM; 24 h; SM minimal medium; subpopulation (auxotrophy): U
Summary of the method: as §1

[6] = test system: Saccharomyces cerevisiae BY4741 SeMeCo community; assay: z-score of subpopulation abundance vs DMSO median, subpopulation auxotrophic for H; higher = larger share of this subpopulation than in DMSO controls; conditions: 10 µM; 24 h; SM minimal medium; subpopulation (auxotrophy): H
Summary of the method: as §1

[7] = test system: Saccharomyces cerevisiae BY4741 SeMeCo community; assay: z-score of subpopulation abundance vs DMSO median, subpopulation auxotrophic for LU; higher = larger share of this subpopulation than in DMSO controls; conditions: 10 µM; 24 h; SM minimal medium; subpopulation (auxotrophy): LU
Summary of the method: as §1

[8] = test system: Saccharomyces cerevisiae BY4741 SeMeCo community; assay: z-score of subpopulation abundance vs DMSO median, subpopulation auxotrophic for LM; higher = larger share of this subpopulation than in DMSO controls; conditions: 10 µM; 24 h; SM minimal medium; subpopulation (auxotrophy): LM
Summary of the method: as §1

[9] = test system: Saccharomyces cerevisiae BY4741 SeMeCo community; assay: z-score of subpopulation abundance vs DMSO median, subpopulation auxotrophic for HM; higher = larger share of this subpopulation than in DMSO controls; conditions: 10 µM; 24 h; SM minimal medium; subpopulation (auxotrophy): HM
Summary of the method: as §1

[10] = test system: Saccharomyces cerevisiae BY4741 SeMeCo community; assay: z-score of subpopulation abundance vs DMSO median, subpopulation auxotrophic for HU; higher = larger share of this subpopulation than in DMSO controls; conditions: 10 µM; 24 h; SM minimal medium; subpopulation (auxotrophy): HU
Summary of the method: as §1

[11] = test system: Saccharomyces cerevisiae BY4741 SeMeCo community; assay: z-score of subpopulation abundance vs DMSO median, subpopulation auxotrophic for UM; higher = larger share of this subpopulation than in DMSO controls; conditions: 10 µM; 24 h; SM minimal medium; subpopulation (auxotrophy): UM
Summary of the method: as §1

[12] = test system: Saccharomyces cerevisiae BY4741 SeMeCo community; assay: z-score of subpopulation abundance vs DMSO median, subpopulation auxotrophic for HL; higher = larger share of this subpopulation than in DMSO controls; conditions: 10 µM; 24 h; SM minimal medium; subpopulation (auxotrophy): HL
Summary of the method: as §1

[13] = test system: Saccharomyces cerevisiae BY4741 SeMeCo community; assay: z-score of subpopulation abundance vs DMSO median, subpopulation auxotrophic for HLM; higher = larger share of this subpopulation than in DMSO controls; conditions: 10 µM; 24 h; SM minimal medium; subpopulation (auxotrophy): HLM
Summary of the method: as §1

[14] = test system: Saccharomyces cerevisiae BY4741 SeMeCo community; assay: z-score of subpopulation abundance vs DMSO median, subpopulation auxotrophic for HUM; higher = larger share of this subpopulation than in DMSO controls; conditions: 10 µM; 24 h; SM minimal medium; subpopulation (auxotrophy): HUM
Summary of the method: as §1

[15] = test system: Saccharomyces cerevisiae BY4741 SeMeCo community; assay: z-score of subpopulation abundance vs DMSO median, subpopulation auxotrophic for LUM; higher = larger share of this subpopulation than in DMSO controls; conditions: 10 µM; 24 h; SM minimal medium; subpopulation (auxotrophy): LUM
Summary of the method: as §1

[16] = test system: Saccharomyces cerevisiae BY4741 SeMeCo community; assay: z-score of subpopulation abundance vs DMSO median, subpopulation auxotrophic for HLUM; higher = larger share of this subpopulation than in DMSO controls; conditions: 10 µM; 24 h; SM minimal medium; subpopulation (auxotrophy): HLUM
Summary of the method: as §1

SMILES	mean cell size [1]	z-score of prototroph abundance [2]	z-score of subpopulation abundance [3]	z-score of subpopulation abundance [4]	z-score of subpopulation abundance [5]	z-score of subpopulation abundance [6]	z-score of subpopulation abundance [7]	z-score of subpopulation abundance [8]	z-score of subpopulation abundance [9]	z-score of subpopulation abundance [10]	z-score of subpopulation abundance [11]	z-score of subpopulation abundance [12]	z-score of subpopulation abundance [13]	z-score of subpopulation abundance [14]	z-score of subpopulation abundance [15]	z-score of subpopulation abundance [16]
C[N+](C)(C)CCO.[Cl-] [Choline Chloride]	12 ± 0.25	0.21	-1.56	-0.08	0.8	-0.8	0.54	-0.75	-1.2	-0.41	0.32	-0.62	-0.83	-0.76		
COc1ccc2[nH]c([S+]([O-])Cc3ncc(C)c(OC)c3C)nc2c1 (configuration not stated) [Omeprazole]	12.3 ± 0.19	-0.07	-0.74	1.33	-1.23	1.65	0.12	0.56	0.37		-0.94		-0.19	-0.34	0.62	-0.03
COc1ccccc1OCC(O)CN1CCN(CC(=O)Nc2c(C)cccc2C)CC1 (configuration not stated) [Ranolazine 2HCl]		0.5	-0.08	0.24	-0.29	0.04	0.35	-0.74	-0.18			0.26	-0.72		-0.47	-0.5
O=C1C(CC[S+]([O-])c2ccccc2)C(=O)N(c2ccccc2)N1c1ccccc1 (racemic) [(+/-)-Sulfinpyrazone]	12.5 ± 0.2	0.12	-0.48	-0.72	-0.3	-0.21	0.28	0.26	0.14	-0.49	0.41	-0.17	0.61	0.22	0.05	
COc1cc2c(cc1OC)C(=O)C(CC1CCN(Cc3ccccc3)CC1)C2 (configuration not stated) [Donepezil HCl]	12 ± 0.22	0.26	0.12	-0.02	-0.01	0.71	-0.36		-0.33		-0.48		0.49	0.3	-0.52	-1.2
NCCNc1ccc(NCCN)c2c1C(=O)c1ccncc1C2=O [Pixantrone Maleate]		3.16	-11.8	1.31	2.84		2.14	-5.3	-5.86	4.69	-7.68		-2.2		-4.09	-1.46
NC(=O)c1cn(Cc2c(F)cccc2F)nn1 [Rufinamide]	12.2 ± 0.16	-0.37	0.02	1.41	-0.6	0.5	0.45	0.7		-0.24	-0.01	0.55	0.38	0.45	0.43	
Nc1nc2ccc(OC(F)(F)F)cc2s1 [Riluzole]		0.62	-0.49	0.43	-0.8	-0.43	0.41	0.35	-0.84	-1.39	-0.42	-0.55	0.67	-0.82	-0.13	
O=C(Cn1cnnn1)N[C@@H]1C(=O)N2C(C(=O)O)=C(CSc3nncs3)CS[C@H]12 [Ceftezole sodium]		-0.69	0.01	-0.77	1.07	-0.94	0.2		-0.19	0.45		0	0.32	-0.02	0.36	0.82
C1N2CN3CN1CN(C2)C3 [Methenamine]	12.21 ± 0.073	-0.97	0.26	-0.63		0.28	-0.57	0.49	1.35	0.2	0.8	-0.01	0.4	0.39	0.29	
O=C(NCCO[N+](=O)[O-])c1cccnc1 [Nicorandil]	12.4 ± 0.13	0.69	-0.48	0.07	-0.31	-0.28	0.21		-0.61	-0.39	-0.61		-0.83		-0.44	-0.37
NC(=O)C(c1ccccc1)(c1ccccc1)[C@@H]1CCN(CCc2ccc3c(c2)CCO3)C1 [Darifenacin HBr]	12.4 ± 0.39		0.85	-0.21	0.01	-1.43	-0.1	-0.2	-0.73		0.53	-0.56	-0.63	0.05	-0.55	-0.5
CCOC(=O)c1ccc(O)cc1 [Ethylparaben]	12.5 ± 0.25	-1.38	-0.6	-0.33		-0.25	0.65	-0.67	-0.62				0.26	0.44	0.63	1.8
O=C1N=C(O)NC1(c1ccccc1)c1ccccc1 [Phenytoin Sodium]		-0.72	-0.37	0.11	1.21		0.96	-0.6	-1.02	-0.05	0.67	-0.83	0.15	0.83	-0.31	1.18
CN(C/C=C/C#CC(C)(C)C)Cc1cccc2ccccc12 [Terbinafine HCl]	12.27 ± 0.088	-0.62	1.09	-0.84	1.03	-0.56	0.54	-0.74	-0.78	0.89	1.94	-0.47	-0.22			1
